Bioassay records from PubChem.
Eya2 phos inh = inhibitors of human Eya2 phosphatase activity. O00167. recombinant Eya2, OMFP fluorescence dephosphorylation (OMFP is methylfluorescein phosphate). Potency, µM (top dose mostly 76.9 µM), for inactives: at the top dose activity, negative = inhibition, usual class: inhibitors. 330,000 compounds, 0.006% hits. AID 488837; active = well fitted inhibition curve with a large enough effect; inconclusive = small, poorly fitted or top-dose-only effect, or effect the other way; also: potency is read from the fitted curve at half-maximal effect
Target sequence (O00167 whole entry, looked up): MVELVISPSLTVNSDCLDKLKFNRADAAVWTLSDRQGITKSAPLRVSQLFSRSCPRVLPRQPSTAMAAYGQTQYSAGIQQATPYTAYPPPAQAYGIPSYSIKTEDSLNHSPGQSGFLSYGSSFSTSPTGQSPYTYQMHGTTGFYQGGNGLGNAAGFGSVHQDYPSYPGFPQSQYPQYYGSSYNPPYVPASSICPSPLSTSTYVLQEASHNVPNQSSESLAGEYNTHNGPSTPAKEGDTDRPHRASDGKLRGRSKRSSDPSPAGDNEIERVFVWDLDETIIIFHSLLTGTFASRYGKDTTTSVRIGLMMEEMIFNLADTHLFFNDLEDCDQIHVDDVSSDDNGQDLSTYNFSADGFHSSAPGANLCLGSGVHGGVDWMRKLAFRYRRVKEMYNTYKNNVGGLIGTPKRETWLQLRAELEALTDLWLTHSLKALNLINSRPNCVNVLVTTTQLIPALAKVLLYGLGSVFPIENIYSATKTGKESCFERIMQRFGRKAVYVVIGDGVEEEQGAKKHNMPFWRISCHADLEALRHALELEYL
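Eya2 (0.2 uM) preincubated 10 min at ambient with compound, then OMFP substrate added at 50 uM; 10 min reaction in 50 mM HEPES pH 7.5, 50 mM NaCl, 5 uM MgCl2, 0.05% BSA, 1 mM DTT. Fluorescence read at Ex 485/Em 525 nm.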
CtBP-E1A blk = blocks the CtBP interaction with E1A. AID 651724. 340,000 compounds, 0.49% hits. activity change, % (concentration not given with the values). AlphaScreen GST-E1A/His-CtBP binding, 1536-well; stronger effect = lower value
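GST-E1A and His-tagged CtBP (125 nM each as 5X stock) were preincubated with pin-transferred compound for 2 h at 37 °C in the dark, then glutathione donor and nickel acceptor beads were added for 1 h before AlphaScreen reading.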
CCT modulator = changes cytosolic chaperonin activity; purified chaperonin ATPase assay, HTRF ADP detection, 30 min; activity change, % (concentration not given with the values), hits read low; 360,000 compounds, 0.3% hits; in the data active = activity change below about -30%
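ATPase activity: ADP formed was measured by HTRF Transcreener (665/615 nm ratio) after 30 min at 37 deg C with 10 uM ATP. Compounds screened at one 76 uM concentration against 40 or 20 nM TRiC in Tris pH 7.4/KCl/MgCl2/DTT buffer.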
PI4K2A block = inhibitors of human PI4K2A. Q9BTU6. activity change, negative = inhibition, % at 76.9 µM. purified PI4K2A, ADP-Glo luminescence, 1 h; stronger effect = lower value. 420,000 compounds, 0.13% hits. AID 1346378; in the data active = activity change below about -50%; inconclusive = mostly about -30% to -49%;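 also: -100% = wells without enzyme as full effect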
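ADP-Glo luminescence measured ADP generated by PI4K2A enzyme (4 ug/mL before mixing) with 1.2 mM PI substrate (pre-mix) and 300 microM ATP (pre-mix). Tris pH7.5 buffer with MgCl2, Triton X-100; 1 h reaction at ambient temperature.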
Six1-Eya2 inh = blocks human Six1 binding to Eya2. AlphaScreen GST-Six1/His-Eya2 binding, biochemical; stronger effect = lower value. AID 651725. Q15475+O00167. activity change, % (concentration not given with the values). 360,000 compounds, 0.56% hits
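AlphaScreen with GST-Six1 and His-Eya2 (5X mix: 250 nM and 500 nM), glutathione donor and nickel acceptor beads; buffer 50 mM Tris pH 8.0, 300 mM NaCl, 1 mM TCEP; 1 h at 37 C in the dark.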
Active calls of the source: *; ? = inconclusive; . = no result shown. Only some compounds are listed: those with a hit (about 0.97% of all), similar ones and a draw of the others. Rule as the data show it, unless noted: active = activity change below about -65%; inconclusive = mostly about -30% to -63%; inactive = weaker than that. Unless noted, % is scaled to controls: 0 for no effect and ±100 for the full control effect.

SMILES | Eya2 phos inh | CtBP-E1A blk | CCT modulator | PI4K2A block | Six1-Eya2 inh
CCOC(=O)c1sc(NC(=O)C(CC)Sc2nnc3c4ccccc4n(C(C)C)c3n2)nc1C (configuration not stated) | -8.4% | 6.8 | 0.8 | 3.2 | 1.0
O=[N+]([O-])c1ccc(Sc2cccc3cccnc23)cc1 | 23.4% | -16.8 | -4.6 | -2.6 | -17.6
CCOc1ccccc1NC(=O)CNC(=O)CNC(=O)Cc1ccccc1 | -2.7% | -2.0 | -1.8 | 2.4 | 13.2
Cc1ccc(C(=O)O)cc1NC(=O)c1cccs1 | -0.5% | 6.0 | -2.0 | 3.8 | 6.9
O=Cc1ccc(OC(=O)/C=C/c2ccccc2)cc1 | -0.2% | -94.4* | -0.7 | 44.1 | ?
CCOc1ccc(OCc2cccc(C(=O)O)c2)cc1 | 8.9% | -0.6 | -0.2 | -58.1* | 1.6
C=CCc1cccc(C=NNC(=O)CN2CCN(Cc3ccccc3)CC2)c1O | -5.9% | . | . | 3.7 | .
O=C(N/N=C/c1cc2c3c(c1O)CCCN3CCC2)c1ccccc1O | 12.0% | -66.1* | -4.9 | -0.3 | -90.2*
Cc1nn2c(CN(C(=O)CN3CCOCC3)c3ccccc3)nnc2c2ccccc12 | 7.7% | 7.9 | -33.6* | -21.1 | 2.6
O=C(Oc1ccc(-c2cnc3ccccc3n2)cc1)c1ccco1 | 0.5% | -0.5 | 0.4 | -77.3* | -1.4
Cc1sc2ncnc(N/N=C/c3ccc(O)cc3)c2c1C | -6.9% | -1.2 | 0.6 | 1.0 | ?
COc1cc(C(=O)Oc2ccc(Br)cc2C(=S)N2CCOCC2)cc(OC)c1OC | -5.0% | -71.3* | -2.2 | 1.3 | -83.4*
CCOc1ccc(/C=C/C(=O)Oc2ccccc2)cc1 | -12.3% | -21.6 | -8.4 | -4.4 | 0.8
CCCOC(=O)Nc1nc2ccccc2o1 | 10.3% | -9.3 | 0.6 | -5.2 | -6.3
CN(C)C(=O)CSc1cccc2cccnc12 | 11.3% | -94.4* | -4.5 | -2.4 | -91.4*
COc1ccccc1Nc1ccc2c(O)cc(S(=O)(=O)O)cc2c1 | . | -88.4* | -0.2 | -59.1* | -79.2*
Cc1cc(C)c(C#N)c(SCC(=O)c2cccs2)n1 | 3.7% | 8.1 | 0.8 | 0.4 | 7.3
O=C(O)c1ccc2nc(-c3ccccc3)sc2c1 | -1.9% | -4.4 | -3.4 | -52.2* | 3.1
Cc1c(CC(=O)O)c(=O)oc2c(C)c3occ(-c4ccccc4)c3cc12 | -10.3% | 0.0 | -0.4 | -5.7 | -77.1*
COC(=O)CSc1nc2c(cnn2-c2ccc(F)cc2)c(=O)[nH]1 | 0.1% | 0.5 | -31.6* | 1.8 | 3.6
Cc1cc(C(=O)N/N=C/c2ccc([N+](=O)[O-])s2)n[nH]1 | -12.9% | ? | 1.1 | 2.2 | -8.7
NS(=O)(=O)c1ccc(Oc2ccc(S(N)(=O)=O)cc2)cc1 | -4.3% | 3.0 | -0.3 | 0.9 | 7.0
Cc1ccc(-n2c(SCc3c(Cl)cccc3Cl)nnc2-c2ccco2)cc1 | . | . | . | -2.9 | .
O=c1cc(CSc2ccc(Cl)cc2)nc(-c2ccccn2)[nH]1 | -10.8% | . | -2.4 | ? | -93.2*
O=[N+]([O-])c1cc(Cl)c2cccnc2c1O | -15.2% | -91.5* | -0.6 | -16.5 | -81.3*
SMILES | Eya2 phos inh | CtBP-E1A blk | CCT modulator | PI4K2A block | Six1-Eya2 inh
COc1ccc(CNC(=O)CCCn2c(=O)c3cccn3c3ccc(F)cc32)cc1OC | . | . | . | 0.5 | .
COC(=O)[C@]12C[C@H](CC(=O)NCc3ccc(C)o3)C(=O)N(CCC3=CCCCC3)C1=C[C@H](C1CCCC1)O[C@@H]2C | . | . | . | 0.8 | .
CCOC(=O)N1CCC(NC(=O)c2ccc3c(c2)N(Cc2ccc(F)cc2)C(=O)c2ccccc2S3=O)CC1 (configuration not stated) | . | . | . | 5.6 | .
C=CCn1c(SCC(=O)Nc2cc(C)on2)nc2sc3c(c2c1=O)CCCC3 | 6.0% | 3.7 | -64.5* | -3.4 | 1.7
Cc1ccc(NC(=O)COc2ccc(/C=N/NC(=O)CSCc3ccccc3)cc2)cc1 | -9.4% | -0.1 | -2.9 | -4.4 | -0.5
COCCCNc1nc2c(S(=O)(=O)c3ccccc3)nnn2c2ccc(Cl)cc12 | . | . | . | -0.3 | .
Cc1cc2nc3ccc(N(C)C)cc3nc2cc1N | . | -14.3 | -39.8* | ? | ?
COc1ccc(Br)c2c1-c1nc(NC(=O)c3cccc(C)c3)sc1C2 | . | . | . | -12.1 | .
COc1ccc(NC(=O)CSc2n[nH]c(-c3ccccn3)n2)cc1 | 23.9% | -79.2* | -2.5 | -3.3 | -92.4*
COc1cc(-c2nnc(SCCOc3ccc(C)c(Cl)c3)o2)cc(OC)c1OC | . | . | . | -6.1 | .
